Experimental data taken from PubChem BioAssay (NCI).
This is part of a sample that, as a whole, favours compounds with a hit. Of some 83,000 tested, about 20% had one in any assay.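 Note: values are percent growth. 100 is the growth of untreated cells, values between 100 and 0 indicate rising inhibition; between -100 and 0 indicates cell death.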 The source made the active and inactive calls. How the source made its calls: active means growth percent below 10; inactive means the rest.

How the values were obtained:
Assay in all cases: NCI-60 one-dose screen, 48 h (100 = growth as untreated, 0 = no growth, -100 = all killed)
Conditions in all cases: 10 µM unless noted
NCI-H23 lung = system: NCI-H23 lung
NCI-H226 lung = system: NCI-H226 lung
NCI-H322M lung = system: NCI-H322M lung
HOP-62 NSCLC = system: HOP-62 NSCLC
NCI-H460 lung = system: NCI-H460 lung
HOP-92 NSCLC = system: HOP-92 NSCLC
NCI-H522 lung = system: NCI-H522 lung
A549/ATCC NSCLC = system: A549/ATCC NSCLC
786-0 renal = system: 786-0 renal
COLO 205 colon = system: COLO 205 colon
DU-145 prostate = system: DU-145 prostate
K-562 leukemia = system: K-562 leukemia
MALME-3M melanoma = system: MALME-3M melanoma
MDA-MB-231 breast = system: MDA-MB-231 breast
RXF 393 renal = system: RXF 393 renal
SF-268 CNS = system: SF-268 CNS
SF-539 CNS = system: SF-539 CNS
UACC-257 melanoma = system: UACC-257 melanoma
M14 melanoma = system: M14 melanoma

Measured: growth

CCC(=O)OC1=CN2C(=NC(c3ccc(N)cc3)=CC2c2cc(OC)c(OC)c(OC)c2)S1 (stereo not drawn)
active: DU-145 prostate -16.6% | K-562 leukemia 6.1%
inactive: NCI-H23 lung 84.8% | NCI-H226 lung 75% | NCI-H322M lung 63% | HOP-62 NSCLC 48.1% | NCI-H460 lung 16.7% | HOP-92 NSCLC 48.4% | NCI-H522 lung 40.6% | A549/ATCC NSCLC 39.2% | 786-0 renal 72.1% | COLO 205 colon 47% | MALME-3M melanoma 63.7% | MDA-MB-231 breast 67.1% | RXF 393 renal 35.1% | SF-268 CNS 60.8% | SF-539 CNS 43.8% | UACC-257 melanoma 37.1% | M14 melanoma 52.5%

O=C(Nc1cccc(-n2cc(-c3ccncc3)c(-c3ccc(Cl)c(O)c3)n2)c1)Nc1cc(C(F)(F)F)cc(C(F)(F)F)c1
active: NCI-H23 lung -7.93% | NCI-H226 lung 1.17% | NCI-H322M lung 5.11% | HOP-62 NSCLC -86.1% | NCI-H460 lung -55.7% | HOP-92 NSCLC -45.8% | NCI-H522 lung -50.1% | A549/ATCC NSCLC -32.4% | 786-0 renal -46.8% | COLO 205 colon -97.3% | DU-145 prostate -28.2% | K-562 leukemia -19.5% | MALME-3M melanoma -23% | MDA-MB-231 breast -88.9% | RXF 393 renal -66.7% | SF-268 CNS -36.4% | SF-539 CNS -63% | UACC-257 melanoma -50.9% | M14 melanoma -37.2%

COc1cc(Nc2nc(N[C@H]3CCCC[C@@H]3N)nc3cc[nH]c(=O)c23)cc(OC)c1
inactive: NCI-H23 lung 30.2% | HOP-62 NSCLC 47.6% | NCI-H460 lung 27.6% | A549/ATCC NSCLC 19.1% | 786-0 renal 40.4% | COLO 205 colon 18.8% | DU-145 prostate 41.7% | K-562 leukemia 24.6% | MALME-3M melanoma 91.6% | MDA-MB-231 breast 38.4% | RXF 393 renal 10.9% | SF-268 CNS 48.1% | M14 melanoma 40.2%
active: NCI-H226 lung -13.5% | NCI-H322M lung 9.42% | HOP-92 NSCLC -10.1% | NCI-H522 lung -9.29% | SF-539 CNS -3.04% | UACC-257 melanoma 7.33%

COc1cc(-c2nn(-c3cccc(NC(=O)c4cccc(C(F)(F)F)c4)c3)cc2-c2ccncc2)ccc1Cl
inactive: NCI-H23 lung 24.7% | NCI-H226 lung 36.2% | NCI-H322M lung 58.1% | HOP-62 NSCLC 22.9% | 786-0 renal 29.8% | MALME-3M melanoma 10.1% | SF-268 CNS 30.5% | UACC-257 melanoma 34.5% | M14 melanoma 12.3%
active: NCI-H460 lung 4.83% | HOP-92 NSCLC -5.59% | NCI-H522 lung -42.3% | A549/ATCC NSCLC 7.4% | COLO 205 colon 7.11% | DU-145 prostate 2.16% | K-562 leukemia 6.11% | MDA-MB-231 breast 4.67% | RXF 393 renal -42.8% | SF-539 CNS -48.8%

Nc1nnc(-c2ccc3ccccc3c2O)o1
inactive: NCI-H23 lung 85.3% | NCI-H226 lung 94.8% | NCI-H322M lung 88% | HOP-62 NSCLC 89.8% | NCI-H460 lung 92.6% | HOP-92 NSCLC 83% | NCI-H522 lung 85.1% | A549/ATCC NSCLC 93.5% | 786-0 renal 104% | COLO 205 colon 99.5% | DU-145 prostate 117% | K-562 leukemia 93.5% | MALME-3M melanoma 89.1% | MDA-MB-231 breast 92.4% | RXF 393 renal 99.2% | SF-268 CNS 94.8% | SF-539 CNS 95.7% | UACC-257 melanoma 102% | M14 melanoma 86.4%

Nc1cc2c([nH]c[n+]2CC#CCCl)c(SCC#CCCl)n1
active: NCI-H23 lung -72.2% | NCI-H226 lung -42.5% | NCI-H322M lung -66.6% | HOP-62 NSCLC -62.8% | NCI-H460 lung -7.39% | HOP-92 NSCLC -39.7% | NCI-H522 lung -90.7% | A549/ATCC NSCLC -7.51% | 786-0 renal -86.5% | COLO 205 colon -48.5% | DU-145 prostate -5.81% | K-562 leukemia 5.47% | MALME-3M melanoma -46.4% | MDA-MB-231 breast -50.2% | RXF 393 renal -90.5% | SF-268 CNS -9.39% | SF-539 CNS -75.3% | UACC-257 melanoma -59.5% | M14 melanoma -90.9%

OC(c1cc2cc(Br)ccc2c2cc(Br)ccc12)C1CCCCN1 (stereo not drawn)
active: NCI-H23 lung -75.4% | NCI-H226 lung -70.1% | NCI-H322M lung -84.9% | HOP-62 NSCLC -84.1% | NCI-H460 lung -71.7% | HOP-92 NSCLC -88.9% | NCI-H522 lung -86.1% | A549/ATCC NSCLC -81.3% | 786-0 renal -41.6% | COLO 205 colon -89.9% | DU-145 prostate -93.5% | K-562 leukemia -72.2% | MALME-3M melanoma -57.5% | MDA-MB-231 breast -73.5% | RXF 393 renal -94.1% | SF-268 CNS -84.5% | SF-539 CNS -82.9% | UACC-257 melanoma -82.9% | M14 melanoma -75.8%
